We go through 52 compounds from ChEMBL document CHEMBL4513216, “Probing the Open Global Health Chemical Diversity Library for Multistage-Active Starting Points for Next-Generation Antimalarials” (ACS Infect Dis, 2020).

Out of some 65,000 compounds screened, about 2,100 (3.2%) showed an effect of 50% or more. The median lay at about -52%. What follows is part of a selection rich in strong results, with near analogues and random picks from the rest.

The assay concerns Plasmodium falciparum. The assay can be described thus: Screen against P. falciparum Asexual Blood Stage (ABS), at 5uM. Format: functional, Dd2. The note with it: tested at 5 uM.
Turning to `Fc1ccccc1CC1CCN(Cc2cscn2)CC1`, the INHIBITION is 45%.

As to `O=C(NC1CCCN(CCCc2ccccc2)C1)C1=CCCCC1` (configuration not stated), the INHIBITION was 2.46%.

`Clc1cccc(CNc2cnn(CCN3CCCCC3)c2)c1`: the INHIBITION is listed as 53.3%.

Regarding `Cc1nc(CN2CCCC(NCCOc3ccccc3)C2)no1` (configuration not stated), the INHIBITION is given as -55.9%.

With `COc1ccc(CN(CCC#N)CCN2CCOCC2)cc1OC`, the INHIBITION was -43.2%.

Take `COc1ccc(C[C@H]2CN(c3nnc(C)s3)CC[C@@H]2OC)cc1`: the INHIBITION is recorded as -16%.

Consider `Cc1cc(C(=O)N2CCNC(=O)C2)c(C)n1Cc1ccccn1`, for which the INHIBITION was -68.6%.

As to `CCCn1ncc(CN(Cc2ccsc2)Cc2ccco2)c1C`, the INHIBITION was -122%.

As to `c1cnc2c(c1)cc(C1CCOCC1)n2CCN1CCOCC1`, the INHIBITION was -7.49%.

On to `CC(C)(C)CN1CCCC(c2nccnc2Nc2cnccn2)C1` (configuration not stated), for which the INHIBITION came out at 22.1%.

Consider `Cc1ccc(CN2Cc3nccn3CC(CN(C)C)C2)s1` (configuration not stated), for which the INHIBITION was -47.7%.

For the compound `COc1ccc(OCCNCc2c(C)nn(C)c2N(C)C)cc1`, the INHIBITION is given as -64.9%.

With `CC(=O)N1CCN(CC(C)(O)c2cccc(C(F)(F)F)c2)CC1` (configuration not stated), the INHIBITION was -10.4%.

`O=C(Nc1cccc(F)c1)C1CCCN1c1nccs1` (configuration not stated): the INHIBITION was determined as -77.8%.

Regarding `CN(C)CCN1CCCC12CCCN(Cc1ccoc1)C2` (configuration not stated), the INHIBITION is listed as 68.1%.

On to `O=C(c1ccc(F)cc1)N1CC[C@H]2[C@H]1CCN2CC1CCOCC1`, for which the INHIBITION is given as -112%.

On to `CCn1c(=O)c2sccc2n(CC(=O)Nc2cccc(Cl)c2)c1=O`, for which the INHIBITION is given as -40%.

`C[C@@H]1CN(CCC(=O)N(C)Cc2ccccc2)CC[C@@]1(O)C1CCC1`: the INHIBITION is reported as 22.8%.

For the compound `Cc1nc(C2(O)CCCNCC2)sc1CCOc1ccc(F)c(F)c1` (configuration not stated), the INHIBITION is reported as 54.5%.

As to `COc1ccccc1Oc1ncccc1CNC(=O)C1(C)CCCNC1` (configuration not stated), the INHIBITION was -45.9%.

On to `CN(C)C(=O)N1CCC(c2nc3ccc(-c4ccccc4)cn3n2)CC1`, for which the INHIBITION was -52.3%.

For the compound `Cc1ccc(Br)cc1NC(=O)NC1CCC2(C1)OCCO2` (configuration not stated), the INHIBITION is -96.9%.

In the case of `CCn1nc2c(cc1=O)CN(CC(=O)Nc1nncs1)CC2`, the INHIBITION is -35%.

Take `Fc1cccc(-n2ccc(CN3CCCCC3Cn3cncn3)n2)c1` (configuration not stated): the INHIBITION was -44.8%.

Regarding `CCn1ccnc1CN1CCCC1Cn1cc(C)cn1` (configuration not stated), the INHIBITION is 65.6%.

Turning to `O=C(c1cnc(C2CC2)nc1)N1CCCC(c2nccs2)C1` (configuration not stated), the INHIBITION is reported as -138%.

On to `N#CC(NC(=O)CCCOc1cccnc1)c1ccc(F)cc1F` (configuration not stated), for which the INHIBITION was -69.7%.

In the case of `Cc1ccc(C(=O)N2CCc3ncnc(-c4cnn(C)c4)c3CC2)o1`, the INHIBITION is recorded as -34.2%.

For the compound `CC1c2ccsc2CCN1Cc1cc2c(cc1O)OCO2` (configuration not stated), the INHIBITION is recorded as 27.2%.

For `COc1ccc(CN2CCCC(N3CCCC3)C2)cc1Cn1cncn1` (configuration not stated), the INHIBITION is reported as -34.2%.

As to `CCCn1nccc1NC(=O)CN1CCc2cnc(C(C)C)nc2C1`, the INHIBITION is -4.64%.

Consider `CCCn1nnc2c(sc3nc(N4CCOCC4)c4c(c32)CCC4)c1=O`, for which the INHIBITION is recorded as -102%.

For the compound `CCCN1CCC2(CC1)COc1ccccc1S(=O)(=O)N(CC1CC1)C2`, the INHIBITION is listed as -32.6%.

As to `O=C(Nc1ccccc1Cn1cccn1)N1CCCC(N2CCCC2)C1` (configuration not stated), the INHIBITION worked out at -31.7%.

With `Cc1cccc2c1OCCCC2NCc1nccn1Cc1ccccc1` (configuration not stated), the INHIBITION amounted to 63.8%.

In the case of `CN(C)CCN1CCCC12CCN(C(=O)c1ccco1)CC2`, the INHIBITION is reported as 33.9%.

As for `CN1CCC2(COCCN(Cc3ccc4c(c3)OCO4)C2)C1` (configuration not stated), the INHIBITION came out at -102%.

With `O=C(c1ccoc1)N1CCOC2(COCCN(CC3CC3)C2)C1` (configuration not stated), the INHIBITION is recorded as -17.6%.

As to `CCN(CC)C(=O)c1ccn(COc2cccc(Cl)c2Cl)n1`, the INHIBITION is given as -133%.

Consider `CCNCCOc1ccc(-c2cc(N)nc3[nH]ccc23)cc1`, for which the INHIBITION was found to be 51.3%.

As to `Cc1cnn(C2CN(CCOc3cccc(C#N)c3)C2)c1`, the INHIBITION is listed as -128%.

Regarding `CN1CCC(N(Cc2ccco2)S(=O)(=O)c2ccc(Cl)cc2)CC1`, the INHIBITION is 56.8%.

As to `Cc1cccc(CN2CCC3(CC(C(=O)NCC(C)C)=NO3)C2)c1` (configuration not stated), the INHIBITION is reported as -93.1%.

As for `COc1cc(C)ccc1S(=O)(=O)N[C@H]1CN(C(C)=O)C[C@@H]1C1CC1`, the INHIBITION was -120%.

On to `Cc1cnn(CC(C)NCc2ccc(-n3cccn3)cc2)c1` (configuration not stated), for which the INHIBITION is on record as -72.7%.

Take `CN(C)C(=O)CN1CCC(c2cncc(-c3cccc(Cl)c3)n2)CC1`: the INHIBITION is given as -53.1%.

With `Cc1nc(-n2cnnc2)ccc1-c1cccc2c1CCNC2`, the INHIBITION is recorded as 68.7%.

On to `COCCN1CCN(CCCS(=O)(=O)c2ccccc2)CC1C` (configuration not stated), for which the INHIBITION is given as -121%.

As to `Cc1ccsc1C(=O)NCc1ccnc(C2CCCOC2)n1` (configuration not stated), the INHIBITION was -57.8%.

As for `c1ccc(COc2ccccc2CNC2CCc3ncnn3C2)cc1` (configuration not stated), the INHIBITION was 69.4%.

As to `CC(Nc1nc(-c2ccccc2)nc2c1CCNCC2)c1nccs1` (configuration not stated), the INHIBITION is recorded as 52.7%.

Regarding `c1ccc2oc(CN3CCCC3c3noc(C4CC4)n3)nc2c1` (configuration not stated), the INHIBITION is 54.4%.
